# Screening results as filed in PubChem BioAssay.
# A549 viability – Nrf2 qHTS screen for inhibitors: counterscreen for cytotoxicity; A549 ARE-Fluc cells, CellTiter-Fluor viability, 18-24 h; 390,000 tested, 0.16% active; Potency, µM (doses to about 46 µM), inactives show at the highest dose activity change, negative = cytotoxicity, most hits filed as inhibitors; AID 504648, 2011; note: potency is the fitted concentration of half-maximal effect; % is set by controls: 0 for no effect and ±100 for the full control effect
#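 A549 ARE_Fluc cells in 5% FBS OPTI-MEM were exposed to compounds in concentration-response for 18-24 h at 37 deg C. Viability was read by CellTiter-Fluor fluorescence (Ex 405/Em 525) after 30 min, before the luciferase read.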
# miR-21 act – qHTS Assay for Modulators of miRNAs and/orActivators of miR-21; HeLa miR-21 FLuc reporter, luciferase, 48 h; Potency, µM (highest dose often 38.3 µM), for inactives: at the top dose activity change, positive = activation, usual class: activators; 340,000 tested, under 10 active; AID 2288, 2010;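 note: % of control where 0% means no effect; miR-21 action dims this reporter so a rising signal means less miR-21 action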
#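 Compounds were titrated across several concentrations (up to approximately 40 uM) and incubated 48 hours with HeLa miR-21-FLuc reporter cells (miR-21 target sequence downstream of FLuc, endogenous miR-21). Readout was firefly luciferase luminescence after lytic detection reagent.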
# Nrf2 activator – qHTS of Nrf2 Activators; AREc32 ARE-luciferase reporter (MCF7-derived line), luminescence, 24 h; Potency, µM (top dose mostly 46.1 µM), without a hit: at the top dose activation, actives largely listed as activators; 410,000 tested, 0.31% active; AID 624171, 2012; note: potency is the fitted concentration of half-maximal effect; % of control where 0% means no effect; nearly all actives have a fitted effect of over 65% in size
#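 Quantitative high-throughput format: AREc32 reporter cells, 1000 per well, received compound by pin transfer and were incubated 24 hr at 37 deg C, 5% CO2, before Steady-Glo luminescence detection.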
# ClpP mod – qHTS Assay for Activators of ClpP; ATP-dependent Clp protease proteolytic subunit (Bacillus subtilis (strain 168)), P80244; purified B. subtilis ClpP, FRET peptide cleavage, 20 min; Potency, µM (top dose mostly 57.5 µM), without a hit: at the highest dose activity change, negative = active; 340,000 tested, 1.9% active; AID 651965, 2013; active = well fitted falling curve with a large enough effect; inconclusive = small, poorly fitted or top-dose-only effect; inactive = no such curve, though single readings can be large or run the other way; note: potency is the fitted concentration of half-maximal effect; the source files actives as falling curves though it sought activators and does not explain the sign; nearly all actives have a fitted effect of over 65% in size
# Target sequence (P80244 whole entry, looked up): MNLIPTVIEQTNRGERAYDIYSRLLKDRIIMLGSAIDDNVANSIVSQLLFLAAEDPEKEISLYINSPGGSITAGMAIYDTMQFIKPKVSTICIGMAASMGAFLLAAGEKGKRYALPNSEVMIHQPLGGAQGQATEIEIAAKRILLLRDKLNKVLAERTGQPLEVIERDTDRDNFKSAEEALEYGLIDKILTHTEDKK
#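 FRET quenching reversal measured ClpP activation: 10 microg/mL B. subtilis ClpP at pH 8 with the FRET-FV decapeptide, read at 430 nm after 320 nm excitation. The 20-min minus 0-min signal was scaled between DMSO/no-enzyme wells and ADEP (5.8 microM final).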
# IL-2 act – qHTS of IL-2 Activators; IL-2 activation reporter assay, cell-based qHTS; stimulated with anti-CD3/CD4/CD28 beads; in transgenic mouse T cells; 360,000 tested, 0.065% active; activation, % (series mostly up to about 46 µM); in the data active = activation above about 50%; inconclusive = mostly about 30% to 49%; note: 0% is about no effect
#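 Screening format: compound pinned onto unstimulated transgenic mouse T cells, 60 min incubation, then anti-CD3/anti-CD4/anti-CD28 bead stimulation for 18 hours at 37 degrees C, followed by EGFP and DsRed detection.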
# Nrf2 inh – Nrf2 qHTS screen for inhibitors; Potency, µM (titrated, usually from 46 µM), for the others: at the top dose activity change, negative = inhibition, usual class: inhibitors; 360,000 tested, 2.1% active; A549 ARE-Fluc reporter, luciferase luminescence, 18-24 h; AID 504444, 2011; note: potency is the fitted concentration of half-maximal effect; % is set by controls: 0 for no effect and ±100 for the full control effect; nearly all actives have a fitted effect of over 60% in size
#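 Reporter: ARE-Fluc in A549. Exposure: 18-24 h, 37 °C, 5% CO2, 5% FBS OPTI-MEM. Readouts: fluorescent cytotoxicity (CellTiter-Fluor), then luminescent Nrf2 signal after BugLite.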
# Numbers without * were called inactive; u = inconclusive; x = no result shown; [ ] = dose if it differs, or a comment. Compounds with a hit are over-represented: about 3.7% of the library has one in this group of screens. Unless noted, calls come from the whole dose curve; as a rule, active = well fitted curve in the direction sought with a large enough effect; inconclusive = small, poorly fitted or top-dose-only effect, or another doubt; inactive = no such curve, though single readings can be large; an effect the other way counts as inactive or inconclusive.
SMILES,A549 viability,miR-21 act,Nrf2 activator,ClpP mod,IL-2 act,Nrf2 inh
CC1(C)Cc2c(C#N)c(N3CCN(C(=O)c4ccco4)CC3)nc(Cc3ccccc3)c2CO1,-26%,-8%,-1%,28µM*,1,u
CN(CC(=O)Nc1ccc(F)cc1)C(=O)c1cccc(S(=O)(=O)N2CCN(c3ccccc3)CC2)c1,-18%,14%,2%,0%,0,u
C=CCSc1nnc(-c2cc3c(C(F)(F)F)nn(C)c3s2)n1C,-4%,-6%,-1%,-2%,1,-23%
COc1cccc(C(=O)COc2cccc(NC(=O)c3cccc([N+](=O)[O-])c3)c2)c1,-18%,u,0%,1%,-1,18µM*
O=C1CCc2cc(S(=O)(=O)Nc3cccc(C(F)(F)F)c3)ccc2N1,-3%,x,x,x,x,u
CN1CCc2nc(NC(=O)c3cccc(S(=O)(=O)N4CCc5ccccc54)c3)sc2C1,5%,1%,0%,-1%,-1,-10%
Cc1[nH]n(-c2ccccc2)c(=O)c1/C=N/NC(=O)c1cccc(F)c1,-27%,4%,0%,-7%,-1,7.3µM*
CCCN(CCC)c1nc(-c2ccccn2)nc2ccccc12,-18%,u,8%,x,-1,18µM*
COc1ccc(-c2nc3ncccc3o2)cc1NC(=O)c1cccs1,0%,-1%,2%,x,-7,-15%
O=C(CCSc1nnc2ccccn12)Nc1ccc(F)cc1,0%,-12%,0%,28µM*,-1,10%
COc1ccc(NC(=O)NC2COc3ccccc3C2)cc1Cl (stereo not drawn),13%,-30%,3%,0%,x,x
CCCN(CCC)CCCNC(=O)c1nn(C)c2c1CS(=O)(=O)c1ccccc1-2,1%,0%,-1%,-16%,x,32%
Nc1nc(-c2cccnc2)nn1S(=O)(=O)c1ccccc1,-1%,x,0%,35µM*,-1,1%
Cc1ccc(S(=O)(=O)N2CCC(c3ccncc3)CC2)c(C)c1,-14%,28%,6%,-3%,x,x
CCOc1ccc(-c2nc(C#N)c(N3CCCCCC3)o2)cc1,10%,-15%,1%,6%,-4,-6%
Cc1ccc(Cl)cc1NC(=O)Cn1nc2c(cc1=O)CC(C)CC2 (stereo not drawn),-6%,0%,-1%,3%,x,x
COC(=O)c1c(-c2ccc(F)cc2)csc1NC(=O)C1CCCO1 (stereo not drawn),-4%,-59%,3%,x,1,18µM*
CCCNC(=O)CNC(=O)c1ccccc1OCC(=O)Nc1ccc(Br)cc1,x,x,x,0%,x,x
O=C(Nc1nc(-c2ccccc2)c(C(=O)c2ccccc2)s1)c1ccc(S(=O)(=O)N2CCCCC2)cc1,-19%,0%,0%,1%,0,15µM*
O=C1NC(=S)S/C1=C/c1ccc(N2CCOCC2)o1,21µM*,-18%,u,-1%,1,19%
COc1cc(-c2ccno2)ccc1S(=O)(=O)N1CCN(c2ccc(C(C)=O)cc2)CC1,-10%,1%,9%,-4%,x,x
O=C(CNC(=O)c1ccc(C(F)(F)F)cc1)OC(C(=O)Nc1cc(C(F)(F)F)ccc1Cl)c1ccccc1 (stereo not drawn),14%,x,x,x,x,13%
COc1ccccc1N1CCN(CCN2C(=O)C3CCCCN3C2=O)CC1 (stereo not drawn),0%,-4%,0%,32µM*,1,6%
O=C(C[n+]1c(Cl)cc(Cl)c2ccccc21)c1ccccc1,x,x,x,-1%,x,x
N#C/C(=C\C=C\c1ccccc1)c1nc(-c2ccc3c(c2)OCO3)cs1,3%,-5%,0%,1%,95*,14%
CN(c1ccc(C(=O)Nc2ccc(S(=O)(=O)N3CCCC3)cc2)cc1)S(C)(=O)=O,-26%,22%,0%,x,0,9.2µM*
Cn1nnnc1SCCNCc1ccccc1OCc1ccc(Cl)cc1Cl,-1%,18%,-5%,0%,x,12µM*
CCn1c(C(=O)NCc2ccccc2C)cc2oc3ccccc3c21,-1%,20%,0%,4%,x,u
CCSC1=C(C#N)C(c2cccs2)C(C(=O)OC)=C(C)N1 (stereo not drawn),u,1%,3%,-20%,0,23µM*
Cc1ccccc1OCC(=O)Nc1ccncc1,1%,1%,0%,-3%,0,u
